Measured values published in the supplement of paper PMC6555819.

Key:
Test in all cases: PBM binding z-score (relative to random genomic background probes); higher = stronger binding; sequences stand for … in GC…GCGATTGACAGCGTAGAATGAAGG
[1] = tested on: PPARg:RXRa DBDmut IVT, anti-RXR (DBD mutation: RXRa K156A/R161A, NR concentration 270 nM, RXRa partner concentration 90 nM)
Summary of the method: (§1)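 Each nuclear receptor dimer, without ligand, was incubated for 1 h on custom Agilent 4×180K protein-binding microarrays. Binding was detected with antibodies against each partner (one per run), and scanned fluorescence was regression-normalized. The binding z-scores are referenced to random human genomic background probes.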

[2] = tested on: PPARg:RXRa IVT, anti-PPARg (NR concentration 270 nM, RXRa partner concentration 90 nM)
Summary of the method: as §1

[3] = tested on: PPARg DBDmut:RXRa IVT, anti-PPARg (DBD mutation: PPARg1 K132A/R137A, NR concentration 270 nM, RXRa partner concentration 90 nM)
Summary of the method: as §1

[4] = tested on: PPARg DBDmut IVT, anti-PPARg (DBD mutation: PPARg1 K132A/R137A, NR concentration 270 nM)
Summary of the method: as §1

[5] = tested on: PPARg homodimer (NR concentration 180 nM)
Summary of the method: as §1

[6] = tested on: PXR:RXRa (NR concentration 270 nM, RXRa partner concentration 90 nM)
Summary of the method: as §1

[7] = tested on: PXR homodimer (NR concentration 270 nM)
Summary of the method: as §1

[8] = tested on: RARa:RXR (NR concentration 270 nM, RXRa partner concentration 90 nM)
Summary of the method: as §1

[9] = tested on: RARa homodimer (NR concentration 270 nM)
Summary of the method: as §1

[10] = tested on: RARb:RXRa (NR concentration 270 nM, RXRa partner concentration 90 nM)
Summary of the method: as §1

TCTTGTAGATCAAGCAGGTTAAGAACGCCTGAGT
PBM binding z-score [1]: 1.42 | PBM binding z-score [2]: 0.613 | PBM binding z-score [3]: -0.194 | PBM binding z-score [4]: -0.44 | PBM binding z-score [5]: -0.0997 | PBM binding z-score [6]: 0.399 | PBM binding z-score [7]: 0.197 | PBM binding z-score [8]: 0.48 | PBM binding z-score [9]: -0.305 | PBM binding z-score [10]: 0.23

CCTACTGGGCCGTCAGGTCATTGATATCAACGTT
PBM binding z-score [1]: 1.17 | PBM binding z-score [2]: 2.14 | PBM binding z-score [3]: -0.782 | PBM binding z-score [4]: -0.667 | PBM binding z-score [5]: 0.741 | PBM binding z-score [6]: 1.33 | PBM binding z-score [7]: 0.502 | PBM binding z-score [8]: 1.53 | PBM binding z-score [9]: 0.0542 | PBM binding z-score [10]: 1.66

TCTTGTAGATCAAAGGTAAAGAAAGCCGAAGCCT
PBM binding z-score [1]: 2.51 | PBM binding z-score [2]: 2.4 | PBM binding z-score [3]: 0.0443 | PBM binding z-score [4]: -0.451 | PBM binding z-score [5]: 0.519 | PBM binding z-score [6]: 0.378 | PBM binding z-score [7]: 0.111 | PBM binding z-score [8]: 0.715 | PBM binding z-score [9]: -0.116 | PBM binding z-score [10]: 0.397

CCGACAGGGGCATAAGGTTACCATAAGCCAGCCC
PBM binding z-score [1]: -0.166 | PBM binding z-score [2]: 0.15 | PBM binding z-score [3]: -1.21 | PBM binding z-score [4]: -1.04 | PBM binding z-score [5]: 0.637 | PBM binding z-score [6]: 0.688 | PBM binding z-score [7]: -0.195 | PBM binding z-score [8]: 1.93 | PBM binding z-score [9]: -0.124 | PBM binding z-score [10]: 2.11

CCTACTAGGCCATTCAGAGGTCATTGATCATATG
PBM binding z-score [1]: 5.98 | PBM binding z-score [2]: 5.01 | PBM binding z-score [3]: 1.66 | PBM binding z-score [4]: 0.481 | PBM binding z-score [5]: 2.94 | PBM binding z-score [6]: 4.79 | PBM binding z-score [7]: 3.44 | PBM binding z-score [8]: 4.84 | PBM binding z-score [9]: 1.44 | PBM binding z-score [10]: 3.45

CGAACGAGGGCATGGGTTGATAGCAAATGCCGAT
PBM binding z-score [1]: 2.5 | PBM binding z-score [2]: 2.69 | PBM binding z-score [3]: -0.338 | PBM binding z-score [4]: 0.301 | PBM binding z-score [5]: 0.704 | PBM binding z-score [6]: 0.517 | PBM binding z-score [7]: 0.232 | PBM binding z-score [8]: 0.938 | PBM binding z-score [9]: -0.224 | PBM binding z-score [10]: 2.05

CCGACTGGGGCAGAAGGTTACCATAAGCCAGCCC
PBM binding z-score [1]: 1.61 | PBM binding z-score [2]: 1.92 | PBM binding z-score [3]: -0.993 | PBM binding z-score [4]: -1.69 | PBM binding z-score [5]: 0.826 | PBM binding z-score [6]: 0.166 | PBM binding z-score [7]: 0.188 | PBM binding z-score [8]: 0.736 | PBM binding z-score [9]: -0.0153 | PBM binding z-score [10]: 1.25

AGTCAAAGTTCAGGACGAGGTAACGTAAAGCACG
PBM binding z-score [1]: -0.443 | PBM binding z-score [2]: 2.06 | PBM binding z-score [3]: 0.129 | PBM binding z-score [4]: 0.321 | PBM binding z-score [5]: 1.91 | PBM binding z-score [6]: 2.94 | PBM binding z-score [7]: 0.827 | PBM binding z-score [8]: 2.8 | PBM binding z-score [9]: 0.702 | PBM binding z-score [10]: 4.26

ATAGACAGGTGAGTGAAGGTAACTCAGCTGGACG
PBM binding z-score [1]: -0.0175 | PBM binding z-score [2]: 0.973 | PBM binding z-score [3]: 0.246 | PBM binding z-score [4]: 0.208 | PBM binding z-score [5]: 0.132 | PBM binding z-score [6]: 0.352 | PBM binding z-score [7]: 0.0205 | PBM binding z-score [8]: 0.959 | PBM binding z-score [9]: -0.0264 | PBM binding z-score [10]: 0.603

GGAACGAGGGCATTCGAGTTGATAGCGTGGCGAT
PBM binding z-score [1]: 3.44 | PBM binding z-score [2]: 2.02 | PBM binding z-score [3]: -0.574 | PBM binding z-score [4]: -0.961 | PBM binding z-score [5]: 0.0421 | PBM binding z-score [6]: 3.71 | PBM binding z-score [7]: 1.79 | PBM binding z-score [8]: 0.221 | PBM binding z-score [9]: -0.388 | PBM binding z-score [10]: 1.85

CGAAGTAGGTCATCCAGGACAGTGAATACATTGA
PBM binding z-score [1]: 8.36 | PBM binding z-score [2]: 8.63 | PBM binding z-score [3]: 3.1 | PBM binding z-score [4]: 2.28 | PBM binding z-score [5]: 2.17 | PBM binding z-score [6]: 2.56 | PBM binding z-score [7]: 1.49 | PBM binding z-score [8]: 3.08 | PBM binding z-score [9]: 0.771 | PBM binding z-score [10]: 3.82

CCGACTGGGCCAGAAAGGTTACCATACCATCCGG
PBM binding z-score [1]: 0.593 | PBM binding z-score [2]: 0.483 | PBM binding z-score [3]: -0.91 | PBM binding z-score [4]: -1.13 | PBM binding z-score [5]: 0.203 | PBM binding z-score [6]: 0.831 | PBM binding z-score [7]: -0.302 | PBM binding z-score [8]: 1.83 | PBM binding z-score [9]: -0.242 | PBM binding z-score [10]: 1.47

TCTTGGAGATCAAGCAGGTTAAGAAAGCCTGAGT
PBM binding z-score [1]: 1.33 | PBM binding z-score [2]: -0.158 | PBM binding z-score [3]: -0.0417 | PBM binding z-score [4]: -0.978 | PBM binding z-score [5]: -0.522 | PBM binding z-score [6]: 0.538 | PBM binding z-score [7]: 0.0928 | PBM binding z-score [8]: 0.684 | PBM binding z-score [9]: -0.244 | PBM binding z-score [10]: 0.272

CCAGACAGGTGAGAAGGTAAGTCAGCCTCGATTA
PBM binding z-score [1]: 0.908 | PBM binding z-score [2]: 0.37 | PBM binding z-score [3]: -1.11 | PBM binding z-score [4]: -0.901 | PBM binding z-score [5]: 0.826 | PBM binding z-score [6]: 0.0674 | PBM binding z-score [7]: 0.339 | PBM binding z-score [8]: 0.396 | PBM binding z-score [9]: 0.66 | PBM binding z-score [10]: 0.566

TCTCGGAGGACACGAAGGTCAGAACTTTCCAGAG
PBM binding z-score [1]: 1.69 | PBM binding z-score [2]: 0.656 | PBM binding z-score [3]: 0.251 | PBM binding z-score [4]: -1.14 | PBM binding z-score [5]: 1.13 | PBM binding z-score [6]: 1.84 | PBM binding z-score [7]: 1.09 | PBM binding z-score [8]: 1.81 | PBM binding z-score [9]: 0.264 | PBM binding z-score [10]: 3.08

GCTGGGAGGACAAGGTCAGAGCTTTGTCCGTAGA
PBM binding z-score [1]: 0.282 | PBM binding z-score [2]: 0.836 | PBM binding z-score [3]: -1.6 | PBM binding z-score [4]: -1.38 | PBM binding z-score [5]: 1.02 | PBM binding z-score [6]: 1.89 | PBM binding z-score [7]: -0.0131 | PBM binding z-score [8]: 2.62 | PBM binding z-score [9]: -0.22 | PBM binding z-score [10]: 3.41

CCTACTGGGCCATAAGGTCATTGATATCAACGTT
PBM binding z-score [1]: 4.4 | PBM binding z-score [2]: 5.28 | PBM binding z-score [3]: 0.506 | PBM binding z-score [4]: 0.0496 | PBM binding z-score [5]: 2.03 | PBM binding z-score [6]: 3.98 | PBM binding z-score [7]: 1.97 | PBM binding z-score [8]: 4.25 | PBM binding z-score [9]: 1.27 | PBM binding z-score [10]: 3.43

ATATGAAGGTTACATCCGGGTCATTCAGGCTATG
PBM binding z-score [1]: 2.04 | PBM binding z-score [2]: 3.33 | PBM binding z-score [3]: 1.37 | PBM binding z-score [4]: 1.68 | PBM binding z-score [5]: 3.27 | PBM binding z-score [6]: 4.21 | PBM binding z-score [7]: 2.67 | PBM binding z-score [8]: 4.2 | PBM binding z-score [9]: 0.977 | PBM binding z-score [10]: 3.16

CGTCCAAGGTCCTAGGAGGTCAGTGAAGACAGAT
PBM binding z-score [1]: -0.235 | PBM binding z-score [2]: 0.579 | PBM binding z-score [3]: -1.17 | PBM binding z-score [4]: -1.02 | PBM binding z-score [5]: 1.48 | PBM binding z-score [6]: 3.01 | PBM binding z-score [7]: 0.587 | PBM binding z-score [8]: 2.87 | PBM binding z-score [9]: 0.328 | PBM binding z-score [10]: 2.42

TCATGTAGGTAAAAGGTGAAAGTCGGTGTGGTAA
PBM binding z-score [1]: 5.39 | PBM binding z-score [2]: 5.6 | PBM binding z-score [3]: 0.711 | PBM binding z-score [4]: 0.765 | PBM binding z-score [5]: 2.48 | PBM binding z-score [6]: 1.67 | PBM binding z-score [7]: 0.518 | PBM binding z-score [8]: 2.72 | PBM binding z-score [9]: 1.33 | PBM binding z-score [10]: 1.81

ATCGAAAGGTCGTGAGTTGAGTATACAGAAAGGC
PBM binding z-score [1]: -0.00462 | PBM binding z-score [2]: 1.66 | PBM binding z-score [3]: 1.4 | PBM binding z-score [4]: 1.03 | PBM binding z-score [5]: 1.91 | PBM binding z-score [6]: 3.2 | PBM binding z-score [7]: 0.152 | PBM binding z-score [8]: 3.9 | PBM binding z-score [9]: 0.363 | PBM binding z-score [10]: 3.82

ATCGAAAGGTCGTGAGGTGAGTAGACAGAAAGGC
PBM binding z-score [1]: 0.467 | PBM binding z-score [2]: 2.39 | PBM binding z-score [3]: 0.658 | PBM binding z-score [4]: 0.706 | PBM binding z-score [5]: 1.44 | PBM binding z-score [6]: 3.07 | PBM binding z-score [7]: 0.328 | PBM binding z-score [8]: 4.15 | PBM binding z-score [9]: 0.372 | PBM binding z-score [10]: 3.9

TCTCGGAGGACACGAAGGACAGAGCTTTCCAGAG
PBM binding z-score [1]: 1.14 | PBM binding z-score [2]: 0.0636 | PBM binding z-score [3]: -0.366 | PBM binding z-score [4]: -1.09 | PBM binding z-score [5]: -0.347 | PBM binding z-score [6]: -0.352 | PBM binding z-score [7]: -0.367 | PBM binding z-score [8]: 0.0176 | PBM binding z-score [9]: -1.01 | PBM binding z-score [10]: 1.54

CAAACTAGGTCACCGGAAGGTCAATGTCCGCATG
PBM binding z-score [1]: 8.58 | PBM binding z-score [2]: 8.99 | PBM binding z-score [3]: 1.98 | PBM binding z-score [4]: 1.35 | PBM binding z-score [5]: 6.39 | PBM binding z-score [6]: 5.65 | PBM binding z-score [7]: 1.15 | PBM binding z-score [8]: 6.94 | PBM binding z-score [9]: 1.41 | PBM binding z-score [10]: 5.25
